Source: PubChem (National Center for Advancing Translational Sciences (NCATS))
KB-3-1 cytotox – qHTS assay for MDR1-selective chemotherapeutics: Primary screen using the parental adenocarcinoma cell KB-3-1; AID 1347075, 2019; hit rate 1.4% among 400,000; KB-3-1 viability, CellTiter-Glo ATP luminescence, 72 h; Potency, µM (top dose mostly 46.1 µM), hits mostly cytotoxic; further: on the % scale 0 is the no-effect control and ±100 the full control effect; nearly all actives have a fitted effect of over 60% in size
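Multi-concentration cytotoxicity screen in KB-3-1 cells grown in DMEM lacking phenol red with 10% FBS. After 72 h at 37 °C with compound, ATP-dependent luminescence was recorded.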
MCF10A rereplic – A quantitative high throughput screen for small molecules that induce DNA re-replication in MCF 10a normal breast cells. MCF 10A DNA re-replication, Hoechst nuclear intensity, 48 h. Potency, µM (doses to about 46.1 µM), for inactives: at the top dose activity, positive = re-replication, usual class: activators. hit rate 2.9% among 350,000; further: % of control where 0% means no effect; nearly all actives have a fitted effect of over 50% in size
KB-V1 cytotox – qHTS assay for MDR1-selective chemotherapeutics: Primary screen using the drug-selected MDR subline cells KB-V1; Potency, µM (highest dose often 46.1 µM), usual class: cytotoxic; KB-V1 MDR cells viability, CellTiter-Glo, 72 h; AID 1347076, 2019; hit rate 3.4% among 400,000; further: on the % scale 0 is the no-effect control and ±100 the full control effect; nearly all actives have a fitted effect of over 60% in size
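Cytotoxicity via CellTiter-Glo luminescence after 72 h compound exposure at 37 degrees C. Cells: drug-selected KB-V1 line, DMEM phenol-red free plus 10% FBS. Compounds tested at multiple concentrations; normalized data fitted to concentration-effect curves.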
ALOX12 inh – Primary qHTS assay for inhibitors of human arachidonate 12S-lipoxygenase (ALOX12): Round 2; hit rate 1.1% among 580,000; Potency, µM (top dose mostly 108 µM), without a hit: at the highest dose activity change, negative = inhibition, actives largely listed as inhibitors; AID 1671190, 2021; Polyunsaturated fatty acid lipoxygenase ALOX12 (Homo sapiens), P18054; purified 12hLO, xylenol orange hydroperoxide absorbance; further: on the % scale 0 is the no-effect control and ±100 the full control effect
Target sequence (P18054 whole entry, looked up): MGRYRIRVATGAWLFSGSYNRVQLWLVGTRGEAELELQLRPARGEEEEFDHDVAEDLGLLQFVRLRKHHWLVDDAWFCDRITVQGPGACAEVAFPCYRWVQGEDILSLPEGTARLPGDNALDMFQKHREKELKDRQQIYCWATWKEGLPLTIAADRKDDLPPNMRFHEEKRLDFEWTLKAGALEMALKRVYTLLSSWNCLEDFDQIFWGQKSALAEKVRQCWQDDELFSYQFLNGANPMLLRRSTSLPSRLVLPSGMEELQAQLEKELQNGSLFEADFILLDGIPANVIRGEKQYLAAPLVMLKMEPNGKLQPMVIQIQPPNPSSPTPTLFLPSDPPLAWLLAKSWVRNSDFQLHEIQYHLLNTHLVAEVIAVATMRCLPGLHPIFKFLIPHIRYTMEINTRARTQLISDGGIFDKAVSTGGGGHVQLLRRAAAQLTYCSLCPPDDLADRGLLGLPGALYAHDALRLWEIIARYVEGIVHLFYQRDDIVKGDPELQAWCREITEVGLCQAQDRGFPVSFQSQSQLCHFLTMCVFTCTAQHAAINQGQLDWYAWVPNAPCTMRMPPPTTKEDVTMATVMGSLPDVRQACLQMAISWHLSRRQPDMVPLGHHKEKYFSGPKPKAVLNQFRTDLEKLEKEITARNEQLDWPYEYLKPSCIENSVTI
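Hydroperoxide product was detected by ferrous iron/xylenol orange as the 573 to 405 nm absorbance ratio. Arachidonic acid at 40 uM (final) was turned over for 30 min at room temperature by 150 nM human 12hLO, pH 7.0 Hepes buffer, after 15 min compound preincubation.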
PINK1 modulator – A Quantitative High throughput Screen to Identify Chemical Modulators of PINK1 Expression; PINK1 immunofluorescence, high-content cytometry, 24 h; Potency, µM (highest dose often 76.6 µM), without a hit: top-dose activation (PINK1 increase), actives largely listed as activators; hit rate 0.2% among 410,000; active means well fitted activation curve with a large enough effect; inconclusive means small, poorly fitted or top-dose-only effect; cell line not stated here; further: % of control where 0% means no effect; nearly all actives have a fitted effect of over 65% in size
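Cells are seeded, rested 12 hours, then given compound at five concentrations or DMSO for 24 hours. After fixation, blocking and antibody staining, PINK1 amount and mitochondrial localization are scored; CCCP serves as control.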
SW480 rereplic – A quantitative high throughput screen for small molecules that induce DNA re-replication in SW480 colon adenocarcinoma cells; AID 624297, 2012; hit rate 1.8% among 340,000; Potency, µM (series often up to 46.1 µM), without a hit: top-dose re-replication activation, hits mostly activators; SW480 DNA re-replication, Hoechst DNA content imaging, 48 h; further: % of control where 0% means no effect; nearly all actives have a fitted effect of over 55% in size
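Treated cells incubate 48 hr (37 C, 5% CO2), are stained 40 min with Hoechst, and nuclear fluorescence is enumerated; a rise in nuclei with high DNA signal marks re-replication.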
Starred values were filed as active, the others as inactive; i = inactive; ? = inconclusive; . = not tested or not shown; ! = not active in a repeat; [ ] = another dose, or the depositor's remark. A selection: hits, their analogues and other compounds. The true share with any hit is near 5.8%. Unless noted, the call rests on the fitted dose curve; in most records, active means well fitted curve in the direction sought with a large enough effect; inconclusive means small, poorly fitted or top-dose-only effect, or another doubt; inactive means no such curve, though single readings can be large; an effect the other way counts as inactive or inconclusive. Potency means the concentration at half of the fitted maximal effect.

SMILES	KB-3-1 cytotox	MCF10A rereplic	KB-V1 cytotox	ALOX12 inh	PINK1 modulator	SW480 rereplic
COc1ccc2c(C)cc(=S)[nH]c2c1	i	1.5%	i	?	0.4%	-2.0%
CSc1ccc(NC(=O)C2(C)CCN2C(=O)Cc2ccc(C(C)(C)C)cc2)cc1 (stereo unspecified)	?	.	16.4µM*	-3.5%	7.5%	.
Cc1ccc(O)c(C(=O)CC(=O)c2ccccc2Cl)c1	?	?	7.31µM*	15.6%	?	4.9%
O=C(Nc1cc(Cl)ccc1Cl)c1cc([N+](=O)[O-])cc(Br)c1O	i	.	i	.	0.2%	.
CC(C)c1ccccc1OCC(=O)NCC(c1cccs1)N1CCOCC1 (stereo unspecified)	i	2.3%	18.4µM*	2.7%	2.2%	-5.0%
O=C1NCCCCCCN(Cc2ccncc2)[C@@H]2CN(C(=O)NCCc3ccccc3)CC[C@H]12	.	.	.	8.5%	.	.
CCCCNC(=S)NCCN1CCCCC1	i	4.0%	i	?	0.8%	-3.5%
CCOC(=O)c1csc(C)c1-c1ccccc1	.	.	.	3.2%	.	.
C/C(=N\Nc1nc(C)cc(-c2ccccc2)n1)c1ccccc1	i	0.6%	6.51µM*	-7.0%	2.1%	?
O=C(Nc1c(Cl)cc([N+](=O)[O-])cc1Cl)c1cc(Cl)ccc1O	0.731µM*	.	?	.	?	.
O=C(CCn1c(=O)[nH]c2ccsc2c1=O)N(CCc1ccccc1)Cc1ccccc1	?	6.9%	20.6µM*	-20.3%	9.0%	-0.4%
Cc1csc(NC(=O)c2nc(-c3ccccc3)n(-c3ccccc3)n2)n1	?	6.9%	10.3µM*	-13.7%	-1.7%	-4.9%
Cc1c(NCC(=O)Nc2ccccc2C(C)C)cccc1C(=O)N1CCc2sccc2C1	.	.	.	4.1%	.	.
COc1ccc(Cn2c(CCC(=O)Nc3ccc(CC#N)cc3)nc3cccnc32)cc1	i	15.6%	2.59µM*	-16.8%	23.6%[38.3 µM]	10.7%
CCOC(=O)C1=C(C)NC2=C(C(=O)CCC2)C1c1cccs1 (stereo unspecified)	i	3.1%	i	-3.6%	0.0%	-6.2%
CC(=O)c1ccc(OCC(O)CN2CCCC(C(F)(F)F)C2)cc1 (stereo unspecified)	.	.	.	-1.5%	.	.
CCN(CC)C(=O)CNC(=S)N(CCCN1CCOCC1)Cc1cccs1	i	17.2%	7.31µM*	-2.5%	-2.0%	-153.8%
CCCNC(=O)NC(=O)COC(=O)c1csc(NCCC(C)C)n1	.	.	.	-25.1%	.	.
CCN(CC)CCCOC(=O)C1(c2ccccc2)CCCC1	i	9.9%	i	0.0%	1.4%	-9.2%
Cc1ccc(Nc2cc(C(=O)NCCCN3CCOCC3)c3ccccc3n2)cc1C	i	10.3µM*	i	?	-1.4%	?
O=S1(=O)CCN2C(c3cccc(Br)c3)=CSC2=N1	.	.	.	22.4µM*	.	.
Clc1nc(NCCc2ccccc2)c2cn[nH]c2n1	i	?	1.16µM*	-1.1%	-1.2%	6.4%
Cc1ccccc1-n1nc2c(c1NC(=O)c1ccco1)CS(=O)(=O)C2	i	-1.5%	i	0.0%	-0.7%	-7.1%
Cc1ccccc1CN1CCN(Cc2ccccc2C(F)(F)F)CC1	i	?	i	?	10µM*	5.1%
Cc1ccc(S(=O)(=O)N(C)Cc2ccc(C(=O)N/N=C/c3ccc(OC(F)F)cc3)cc2)cc1	i	?	16.4µM*	-18.4%	0.6%	2.8%
SMILES	KB-3-1 cytotox	MCF10A rereplic	KB-V1 cytotox	ALOX12 inh	PINK1 modulator	SW480 rereplic
CC(C)N1CCc2c(C#N)c(NCc3cccnc3)n3cnnc3c2C1	.	.	.	-8.2%	.	.
CCCNCc1ccc(-c2ccc(C(C)O)cc2)o1 (stereo unspecified)	.	.	.	-46.1%	.	.
O=C1S/C(=C\c2ccc(N3CCOCC3)o2)C(=O)N1c1ccccc1	i	?	?	?	?	17.6%
O=C(/C=C/c1ccc(S(=O)(=O)N2CCOCC2)cc1)Nc1cc(F)ccc1F	i	?	i	0.8%	0.6%	-9.1%
CCCCOC(=O)c1nc2ccccc2nc1NCc1ccccc1	.	.	.	1.8%	.	.
CN1C[C@@H](NC(=O)c2ccccc2)C[C@H]1c1nc(-c2ccc3c(c2)OCO3)no1	.	.	.	5.3%[176 µM]	.	.
C=CCNc1nc(-c2c(C)nc3sccn23)cs1	i	13.3%	i	?	-0.2%	-1.9%
CCN(CC)C(=O)C1CCCc2c1[nH]c1ccc(Cl)cc21 (stereo unspecified)	6.51µM*	-6.5%	i	-19.2%	1.6%	-7.7%
CCc1c(CN2CCN(c3ccc(F)cc3)CC2)csc1C	.	.	.	44.7µM*!	6.0%	.
C(=C\c1ccccc1)/C=N/Nc1nc2ccccc2[nH]1	14.6µM*	4.61µM*	i	?	9.2%	?
Cc1nc2ccccc2c(=O)n1/N=C/c1cc(Br)ccc1O	?	3.5%	?	420.5%	3.5%	20.6µM*
Cc1ccc(/C=N/Nc2nc3ccccc3[nH]2)s1	i	?	14.6µM*	?	1.4%	?
COc1ccc2oc(=O)c(-c3cn4cccc(C)c4n3)cc2c1	.	.	.	-9.6%	.	.
Nc1ccc2nc(SCc3ccccc3F)sc2c1	i	20.6µM*	i	4.7%	11.2%	4.7%
O=C(N/N=C\c1ccccn1)C1c2ccccc2Oc2ccccc21	i	-33.9%	i	-1.3%	1.7%	18.4µM*
O=C(N/N=C/c1ccco1)C(O)c1ccccc1 (stereo unspecified)	i	1.8%	i	458.4%	-0.3%	2.7%
